Experiment [1] in a line: qHTS to identify inhibitors of the type 1 interferon - major histocompatibility complex class I in skeletal muscle: primary screen against the NCATS Mechanism Interrogation Plate v5.0 (MIPE) Libary (AID 1347411).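 For activity change, negative = inhibition: plate controls were vehicle for no effect and reference inhibitor for full effect.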 Note: nearly all actives have a fitted effect of over 65% in size. Note: potency is the fitted concentration of half-maximal effect. The gist of the method: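 Luminescence from HiBiT-tagged endogenous HLA-B*08:01 served as the MHC class I read-out. CRISPR-engineered C25cl48 human myoblasts received 4.0 ng/ml IFN-beta plus compound for 24 hrs, with an 11-point, 1:3 series topping at 46 uM final.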

Experiment [2] can be described thus: Primary qHTS for inhibitors of nuclear receptor binding SET domain protein 2 (NSD2) in an isogenic RCH-ACV NSD2 p.E1099K mutant (9B) (AID 1645876). For activity change, negative = viability loss: % is set by controls: 0 for no effect and ±100 for the full control effect. Note: nearly all actives have a fitted effect of over 70% in size. Note: potency is the fitted concentration of half-maximal effect.
Experiment [3] can be described thus: Primary qHTS for inhibitors of nuclear receptor binding SET domain protein 2 (NSD2) in an RCH-ACV wild type WT cells (2C) (AID 1645877). For activity change, negative = cell killing: % is set by controls: 0 for no effect and ±100 for the full control effect. Note: nearly all actives have a fitted effect of over 70% in size. Note: potency is the fitted concentration of half-maximal effect.
Experiment [4] addresses Glutathione peroxidase 1 (Homo sapiens) (UniProt P07203). Nature of the experiment: Primary qHTS Assay for Inhibitors of Recombinant Selenoprotein Glutathione Peroxidase 1 (GPX1) (AID 1845191). Note: nearly all actives have a fitted effect of over 65% in size. Note: potency is the fitted concentration of half-maximal effect. Put shortly: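 Recombinant GPX1 (10 nM final) was preincubated with compound for 30 min at room temperature, then reacted with 1 mM GSH, 0.5 mM CHP, 0.5 mM NADPH and 100 nM glutathione reductase; NADPH fluorescence (340/450 nm) was read at 0 and 15 min.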

Experiment [5] deals with Phospholipid hydroperoxide glutathione peroxidase GPX4 (Homo sapiens) (UniProt P36969). Nature of the experiment: Primary qHTS Assay for Inhibitors of Recombinant Selenoprotein Glutathione Peroxidase 4 (GPX4) (AID 1845192). For activity change, negative = inhibition: series mostly up to about 50 µM; % is set by controls: 0 for no effect and ±100 for the full control effect. Note: nearly all actives have a fitted effect of over 65% in size. Particulars: outcome: dose series up to 50 µM unless noted. Put shortly:
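GR-coupled readout: 100 nM GR, 1 mM GSH, 0.5 mM NADPH; NADPH fluorescence (ex 340/em 450 nm) read at t=0 and after 15 min RT. GPX4 200 nM, preincubated 30 min with compound; substrate 0.5 mM CHP.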

The nature of experiment [6]: qHTS drug screen for cell cycle checkpoint inhibitors in PARPi-resistant BRCA-mutant ovarian cancer cell lines. (AID 1963452; calls by dose curve; note: potency is the fitted concentration of half-maximal effect). Particulars: PEO1/OlaR viability, CellTiter-Glo luminescence, 96 h; for Z-AUC: stronger effect = lower value. The gist of the method:
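PEO1, PEO4 and PEO1/OlaR ovarian cancer cells, 600 per well, exposed 96 h at 37C to a dilution series. Viability read by CellTiter-Glo luminescence, normalized to DMSO and empty wells; activity summarized as Z-AUC.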

Experiment [7] addresses Luciferin 4-monooxygenase (Photinus pyralis) (UniProt P08659). As to the kind of experiment: Biochemical firefly luciferase enzyme assay for NPC (AID 624030).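 Note: purified P. pyralis luciferase at 10 nM with luciferin and ATP substrate; series mostly up to about 59 µM; 0% = DMSO and -100% = full luciferase inhibition by PTC124 control; nearly all actives have a fitted effect of over 70% in size.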 Put shortly:
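Counter-screen for direct inhibition of the luciferase enzyme by approved-drug library compounds, run at 10 nM enzyme in 50 mM Tris acetate (final). Luminescence was read within 5 min of enzyme-buffer addition and normalized to PTC124 versus DMSO (0%).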

The target of experiment [8] is Tyrosine-protein kinase Yes (Homo sapiens) (UniProt P07947). Nature of the experiment: qHTS for small molecule inhibitors of Yes1 kinase: Primary Screen (AID 686947).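 Note: plate controls were DMSO with enzyme for no effect and no-enzyme DMSO wells for full effect; nearly all actives have a fitted effect of over 60% in size.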 Put shortly: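 Yes1 (4 nM) preincubated 20 min with compound, then 60 min room-temperature reaction with 0.1 mM ATP and 0.3 mg/mL poly(E4Y) in pH 7.5 Tris, 10 mM MgCl2. ADP measured by ADP-Glo luminescence, normalised to enzyme/no-enzyme controls.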

Experiment [9] is described as follows: qHTS for small molecule inhibitors of Yes1 kinase: Counter Assay (AID 686950).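 Note: no kinase present so only ADP-Glo detection of a fixed ADP amount is tested; luminescence from ADP-Glo reporting ADP in a fixed ATP and ADP mixture; series mostly up to about 77 µM; 0% = DMSO wells with ATP plus ADP and -100% = ATP-only wells without ADP.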 Put shortly:
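Enzyme-free ADP-Glo interference check: compounds were preincubated 20 min in buffer, then an ATP/ADP mix (0.08 mM ATP, 0.02 mM ADP final) was added for 60 min at room temperature before two-step ADP-Glo luminescence detection.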

Where [10] appears, read: measured here: PEO1 parental Z-AUC.

Inconclusive results are not listed. Activity calls are given as the source filed them. Unless noted, calls come from the whole dose curve; as a rule, active = well fitted curve in the direction sought with a large enough effect; inconclusive = small, poorly fitted or top-dose-only effect, or another doubt; inactive = no such curve, though single readings can be large; an effect the other way counts as inactive or inconclusive.

Chain of Glutathione peroxidase 1 (Homo sapiens) (P07203 whole entry, looked up): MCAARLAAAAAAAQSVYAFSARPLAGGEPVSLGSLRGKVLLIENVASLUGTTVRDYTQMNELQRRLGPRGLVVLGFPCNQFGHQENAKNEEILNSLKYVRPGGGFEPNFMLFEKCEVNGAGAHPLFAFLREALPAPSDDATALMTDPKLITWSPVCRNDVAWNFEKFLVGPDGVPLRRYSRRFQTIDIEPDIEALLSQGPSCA
Chain of Phospholipid hydroperoxide glutathione peroxidase GPX4 (Homo sapiens) (P36969 whole entry, looked up): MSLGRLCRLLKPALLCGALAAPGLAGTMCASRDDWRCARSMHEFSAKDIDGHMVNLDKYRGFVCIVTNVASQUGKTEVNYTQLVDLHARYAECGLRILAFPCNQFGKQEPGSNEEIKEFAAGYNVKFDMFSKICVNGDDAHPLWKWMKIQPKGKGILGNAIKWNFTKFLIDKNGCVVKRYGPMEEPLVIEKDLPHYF
Chain of Luciferin 4-monooxygenase (Photinus pyralis) (P08659 whole entry, looked up): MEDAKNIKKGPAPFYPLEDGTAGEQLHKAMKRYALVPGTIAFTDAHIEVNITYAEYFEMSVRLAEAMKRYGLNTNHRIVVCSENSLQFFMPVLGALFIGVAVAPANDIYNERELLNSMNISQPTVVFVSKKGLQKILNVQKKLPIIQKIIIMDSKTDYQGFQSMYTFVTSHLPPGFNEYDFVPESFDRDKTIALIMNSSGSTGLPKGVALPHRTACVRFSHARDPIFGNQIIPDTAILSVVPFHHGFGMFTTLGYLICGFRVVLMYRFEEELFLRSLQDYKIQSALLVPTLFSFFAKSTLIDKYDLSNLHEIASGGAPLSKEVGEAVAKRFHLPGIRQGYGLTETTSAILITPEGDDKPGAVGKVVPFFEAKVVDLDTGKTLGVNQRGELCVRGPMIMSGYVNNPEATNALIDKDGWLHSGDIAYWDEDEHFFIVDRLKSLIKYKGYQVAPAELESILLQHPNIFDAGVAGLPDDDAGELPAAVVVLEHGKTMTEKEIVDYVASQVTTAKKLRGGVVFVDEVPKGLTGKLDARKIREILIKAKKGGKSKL
Chain of Tyrosine-protein kinase Yes (Homo sapiens) (P07947 whole entry, looked up): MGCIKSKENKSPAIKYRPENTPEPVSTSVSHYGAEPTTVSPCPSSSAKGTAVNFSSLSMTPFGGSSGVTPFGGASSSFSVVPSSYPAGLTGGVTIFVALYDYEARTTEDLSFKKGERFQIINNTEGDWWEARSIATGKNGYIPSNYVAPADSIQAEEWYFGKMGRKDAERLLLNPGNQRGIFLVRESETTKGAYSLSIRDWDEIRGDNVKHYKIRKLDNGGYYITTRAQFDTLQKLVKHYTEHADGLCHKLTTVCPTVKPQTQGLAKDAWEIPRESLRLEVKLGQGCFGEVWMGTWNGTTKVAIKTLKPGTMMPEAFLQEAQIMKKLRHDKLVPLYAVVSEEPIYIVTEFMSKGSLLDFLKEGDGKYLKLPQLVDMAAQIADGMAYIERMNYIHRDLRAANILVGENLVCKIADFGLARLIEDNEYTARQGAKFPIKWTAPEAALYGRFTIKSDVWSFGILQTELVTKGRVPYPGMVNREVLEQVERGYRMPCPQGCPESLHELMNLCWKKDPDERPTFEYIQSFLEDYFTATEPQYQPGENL

Regarding `CNCCn1c(=O)c2cc(OC)c(OC)cc2c2cnc3cc4c(cc3c21)OCO4`, the activity change, negative = inhibition in experiment [1] was -8.45% [at 8.44 µM] (inactive). Moreover, the Potency in experiment [2] was 0.0096 µM (active); in experiment [3], 0.006 µM (active); in experiment [6], 0.0071 µM (active). Moreover, the values for the outcome in [4] and in experiment [5] were “inactive [at 9.52 µM]” and “inactive [at 9.73 µM]”, respectively. The Z-AUC in [6] (setting [10]) is -3.24; in [6] (measured here: PEO4 Z-AUC), -2.15.

Take `CC1Cc2ccccc2N1C(=O)Cc1nc(N2CCOCC2)cc(=O)[nH]1` (stereo not given): the Potency entry in [1], in experiment [4] and in [5] was “inactive” each time. Also, the Potency in experiment [2] is 5.25 µM (active); in experiment [3], 4.68 µM (active). Further, the Z-AUC is -1.34 (inactive) in experiment [6], -0.404 in experiment [6] (setting [10]) and -0.574 in experiment [6] (measured here: PEO4 Z-AUC).

As for `COc1ccc(Cl)cc1-c1cc(=O)[nH]c(=S)n1CC(N)=O`, the Potency result in experiment [1], in experiment [2], in experiment [3], in experiment [4] and in [5] was “inactive” in each case. Besides, the Z-AUC in [6] is 0.0644 (inactive); in experiment [6] (setting [10]), 0.00773; in experiment [6] (measured here: PEO4 Z-AUC) it was 0.346.

With `CCCNC(=O)c1cn2ncnc(Nc3cc(C(=O)NC4CC4)ccc3C)c2c1C`, the Potency result in experiment [1], in experiment [2], in experiment [3], in experiment [4] and in [5] was “inactive” in each case. For the same molecule, the Z-AUC in experiment [6] is -0.306 (inactive); in experiment [6] (setting [10]), 0.435; in experiment [6] (measured here: PEO4 Z-AUC), 0.239.

On to `CCN(CC)C(=O)Cc1csc(NS(=O)(=O)c2cccc(Cl)c2C)n1`, for which the Potency result in [1], in [2], in experiment [3], in [4] and in [5] was “inactive” in each case. Also, the Z-AUC in experiment [6] is 0.874 (inactive); in [6] (setting [10]), 0.835; in experiment [6] (measured here: PEO4 Z-AUC) it was 0.952.

For the molecule `O=C(NO)c1ccc(C2=Nc3ccccc3Oc3ccccc32)cc1`, the Potency in experiment [1] was 18.6 µM (active); in experiment [2], 2.95 µM (active); in experiment [3] it was 2.63 µM (active). Moreover, the Potency result in [4] and in experiment [5] was “inactive” each time. Besides, the Z-AUC in experiment [6] is -0.476 (inactive); in [6] (setting [10]), -1.06; in [6] (measured here: PEO4 Z-AUC), -1.1.

For the molecule `Nc1n[n+]([O-])c2ccccc2[n+]1[O-]`, the Potency entry in experiment [1], in experiment [4] and in experiment [5] was “inactive” throughout. For the same molecule, the Potency in experiment [2] was 18.6 µM (active); in experiment [3], 10.5 µM (active). The results for the Z-AUC in experiment [6], in [6] (setting [10]) and in experiment [6] (measured here: PEO4 Z-AUC) were -0.469 (inactive), -1.12 and -1.08, respectively.

On to `COC[C@@H](c1ccc(C(F)(F)F)cc1)N1CCN(C2(C)CCN(C(=O)c3c(C)ncnc3C)CC2)C[C@@H]1C`, for which the Potency result in [7] is “inactive”.

As for `COc1ccc(COc2ccc(Cc3cnc(N)nc3N)cc2OC)cc1`, the Potency result in experiment [8] was “inactive”. Moreover, the molecule was classed as inactive in experiment [9].

Regarding `Cc1nnn(C)c1-c1cnc2c3ccc(C(C)(C)O)cc3n([C@H](c3ccccc3)C3CCOCC3)c2c1`, in experiment [1], the Potency result is “inactive”. Also, the Potency is 0.0074 µM (active) in experiment [2], 0.0093 µM (active) in [3], 18.3 µM (active) in [4] and 0.549 µM (active) in [6]. The Z-AUC is -1.84 in experiment [6] (setting [10]) and -2.14 in experiment [6] (measured here: PEO4 Z-AUC).

Take `CN1CCN(C(=O)c2ccc(-c3ccc4c(C=O)c(O)ccc4c3)s2)CC1`: the Potency in [1] was 29.4 µM (active). Further, the Potency entry in [2], in [3] and in experiment [4] was “inactive” each time. Besides, the Z-AUC in [6] is 1.23 (inactive); in experiment [6] (setting [10]) it was 0.551; in experiment [6] (measured here: PEO4 Z-AUC), 0.471.

With `CN(C)C/C=C/C(=O)Nc1cc2c(Nc3ccc(F)c(Cl)c3)ncnc2cc1O[C@H]1CCOC1`, the Potency in experiment [1] was 16.5 µM (active); in [2], 2.35 µM (active); in experiment [3], 1.86 µM (active). For the same molecule, the Potency result in experiment [4] was “inactive”. For the same molecule, the Z-AUC in experiment [6] is -1.12 (inactive); in experiment [6] (setting [10]) it was -0.735; in [6] (measured here: PEO4 Z-AUC), -1.62.

Consider `COc1cc(OCc2cccc(-c3ccccc3)c2C)cc(OC)c1CN1CCCC[C@H]1C(=O)O`, for which the Potency entry in [1], in experiment [2], in [3] and in [4] was “inactive” in each case. Further, the figures for the Z-AUC in experiment [6], in experiment [6] (setting [10]) and in experiment [6] (measured here: PEO4 Z-AUC) were -0.024 (inactive), -0.135 and -0.37, respectively.

With `CN1CCN(C(=O)[C@H]2[C@@H](C(=O)O)[C@H]3CC[C@@H]2O3)CC1`, the activity change, negative = inhibition in experiment [1] is -7.67% [at 8.44 µM] (inactive). Moreover, the activity change, negative = viability loss in experiment [2] was 9.83% [at 9.23 µM] (inactive). In addition, the activity change, negative = cell killing in experiment [3] was 4.4% [at 9.23 µM] (inactive). Also, in experiment [4], the outcome was “inactive [at 9.52 µM]”. The Z-AUC in experiment [6] is 0.39 (inactive); in experiment [6] (setting [10]), 0.568; in experiment [6] (measured here: PEO4 Z-AUC), 0.663.

With `COc1ccc(C(=O)N2CCN(c3ccc4c(c3)CCC(=O)N4)CC2)cc1OC`, the Potency result in experiment [1], in experiment [2], in experiment [3] and in [4] was “inactive” each time. For the same molecule, the Z-AUC in experiment [6] is -0.238 (inactive); in experiment [6] (setting [10]) it was 0.0272; in experiment [6] (measured here: PEO4 Z-AUC) it was 0.0147.

With `O=C(NO)c1cnc(NC2(c3cccc(F)c3)CCCCC2)nc1`, the Potency entry in experiment [1] and in experiment [4] was “inactive” throughout. The Potency in [2] and in experiment [3] was 14.8 µM (active) in each case. In addition, the Z-AUC in experiment [6] is -1.41 (inactive); in experiment [6] (setting [10]), -0.775; in [6] (measured here: PEO4 Z-AUC) it was -0.635.

Consider `CCOc1cc(/C=C2/C(=O)N(c3ccccc3)N=C2C)cc(Cl)c1OCC(=O)OC`, for which the Potency result in experiment [1], in [2], in [3] and in [5] was “inactive” in each case. The figures for the Z-AUC in [6], in [6] (setting [10]) and in experiment [6] (measured here: PEO4 Z-AUC) were 1.36 (inactive), 1.44 and 0.891, respectively.

For the molecule `O=C(O)CCCCN(CCc1ccccc1OCc1ccc(CCc2ccccc2)cc1)Cc1ccc(C(=O)O)cc1`, the Potency entry in experiment [1], in experiment [2], in experiment [3] and in [4] was “inactive” each time. Moreover, the Z-AUC in experiment [6] was 0.163 (inactive); in [6] (setting [10]), 0.492; in [6] (measured here: PEO4 Z-AUC) it was 0.773.

`O=C(O)CCNc1cc(N2CCc3ccccc3CC2)nc(-c2cccnc2)n1`: the Potency result in experiment [1], in experiment [2], in [3] and in [4] was “inactive” each time. The Z-AUC is 1.21 (inactive) in experiment [6], 0.839 in [6] (setting [10]) and 0.897 in experiment [6] (measured here: PEO4 Z-AUC).

Regarding `Cc1nc(NC(=O)N2CCC[C@H]2C(N)=O)sc1-c1csc(C(C)(C)C)n1`, the Potency entry in experiment [1] and in experiment [4] was “inactive” each time. Also, the Potency in experiment [2] was 5.25 µM (active); in experiment [3], 4.68 µM (active). For the same molecule, the figures for the Z-AUC in [6], in experiment [6] (setting [10]) and in [6] (measured here: PEO4 Z-AUC) were 0.111 (inactive), 0.231 and 0.403, respectively.

Take `C=C1C[C@H]2C=Nc3cc(OCCCOc4cc5c(cc4OC)C(=O)N4CC(=C)C[C@H]4C=N5)c(OC)cc3C(=O)N2C1`: the Potency entry in [1], in [2], in [3] and in [4] was “inactive” in each case. The Z-AUC is 1.4 (inactive) in experiment [6], 0.729 in experiment [6] (setting [10]) and 0.852 in [6] (measured here: PEO4 Z-AUC).

For `Cn1ncc(NC(=O)c2nc(-c3c(F)cccc3F)sc2N)c1N1CC[C@@H](N)[C@H](F)CC1`, the Potency result in [1], in experiment [2], in experiment [3] and in [4] was “inactive” throughout. Moreover, the figures for the Z-AUC in experiment [6], in experiment [6] (setting [10]) and in experiment [6] (measured here: PEO4 Z-AUC) were 0.883 (inactive), 0.956 and 0.537, respectively.

For the origin of these results see PubChem BioAssay (NCATS).
